Sampled rows, rich in hits. Any-hit rate of the full collection: about 27%.
sEH activator: soluble epoxide hydrolase activators, primary screen, biochemical, human sEH. hit rate 0.04% among 91,000. AID 717, 2007. purified human sEH enzymatic activity, activator screen. activation, % at 2 µM. Bifunctional epoxide hydrolase 2 (Homo sapiens), P34913; in the data active = activation above about 37%
CYP2C9 activ: human CYP2C9 activators, primary screen, biochemical, luminescence; hit rate 1.4% among 96,000; recombinant CYP2C9, luciferin-H conversion; hits give high values; factor 1 = untreated enzyme, 0 = blocked; AID 1024, 2008; activation factor at 5 µM; Cytochrome P450 2C9 (Homo sapiens), P11712;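 active = activation factor of 2 or more for CYP2C9 at a 5 µM dose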;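 note: 0 = sulfaphenazole-blocked wells and 1 = vehicle-only wells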
sEH inh: soluble epoxide hydrolase inhibitors, primary screen, biochemical, human sEH. Bifunctional epoxide hydrolase 2 (Homo sapiens), P34913. recombinant human sEH enzymatic activity assay. inhibition, % at 2 µM. hit rate 0.34% among 91,000. AID 707, 2007; in the data active = inhibition above about 80%
CYP2C9 inh: blockers of cytochrome P450 2C9 activity – biochemical, luminescence, ADME assay, primary screen. P11712. CYP2C9 Supersomes, luciferin-H conversion. inhibition, % at 5 µM. hit rate 20% among 96,000;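 active = blocking of liver enzyme CYP2C9 beyond about 50% at 5 µM, limit read from the data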
CYP2C19 inhib: blockers of cytochrome P450 2C19 activity – biochemical, luminescence, ADME assay, primary screen; P33261; CYP2C19 Supersomes, luciferin-H EGE luminescence, 30 min; AID 778, 2007; hit rate 21% among 96,000; inhibition, % at 5 µM;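 active = CYP2C19 inhibition above a set limit at 5 µM in the primary screen, cut at about 50% in these data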;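 note: plate controls were negative control wells for no effect and 2.5 mM tranylcypromine positive control for full effect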
Target sequence (P33261 whole entry, looked up): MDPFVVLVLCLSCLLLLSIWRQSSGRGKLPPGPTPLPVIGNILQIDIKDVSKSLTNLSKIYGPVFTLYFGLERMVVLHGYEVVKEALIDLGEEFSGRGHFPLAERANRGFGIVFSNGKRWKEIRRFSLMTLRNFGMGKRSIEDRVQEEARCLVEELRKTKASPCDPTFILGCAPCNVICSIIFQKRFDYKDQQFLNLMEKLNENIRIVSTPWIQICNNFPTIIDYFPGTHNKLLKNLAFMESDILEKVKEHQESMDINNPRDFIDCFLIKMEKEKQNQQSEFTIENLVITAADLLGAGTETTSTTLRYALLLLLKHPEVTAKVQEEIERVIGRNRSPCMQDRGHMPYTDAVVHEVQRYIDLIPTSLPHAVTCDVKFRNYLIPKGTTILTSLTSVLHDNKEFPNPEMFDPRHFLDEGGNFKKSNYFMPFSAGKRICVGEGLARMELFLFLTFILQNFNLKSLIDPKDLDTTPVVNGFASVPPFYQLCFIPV
CYP2C19 act: human CYP2C19 activators, primary screen, biochemical, luminescence; Cytochrome P450 2C19 (Homo sapiens), P33261; recombinant CYP2C19, luciferin-H EGE luminescence; hits give high values; 0 = fully inhibited enzyme, 1 = untreated enzyme; activation factor at 5 µM; 96,000 tested, under 10 active;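 active = activation factor of at least 2 at 5 µM in the primary screen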;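 note: 0 = wells with 2.5 mM tranylcypromine and 1 = vehicle-only wells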
Numbers without * were called inactive; x = no result shown.

SMILES	sEH activator	CYP2C9 activ	sEH inh	CYP2C9 inh	CYP2C19 inhib	CYP2C19 act
CC(C)CC(=O)NN(C)c1nc(-c2ccccc2)nnc1C(F)(F)F	-1.5	0.7	-0.5	26.4	78.0*	0.2
COCc1cc(C)c2c(N)c(C#N)sc2n1	5.1	1.4	-3.6	-35.9	29.1	0.7
COc1ccc(C2=Nn3c(nnc3-c3cccnc3)SC2)cc1	-0.3	x	-1.6	x	x	x
CCc1nc(NCCN2CCOCC2)c(C#N)c2c1CCCC2	-1.5	0.9	4.9	9.6	68.7*	0.3
CN1C(=O)/C(=C2/C=Cc3ccccc3N2CCCS(=O)(=O)O)SC1=S	3.4	0.5	-3.7	53.1*	23.3	0.8
COC(=O)[C@H](Cc1ccccc1)NC(=O)NCc1ccccc1OC	-10.3	0.7	7.1	32.6	42.1	0.6
CC(C)CCn1c(=O)c2ccccc2c2ccccc2c1=O	-9.6	0.2	10.2	80.0*	86.2*	0.1
CCn1c(SCC(=O)Nc2sc3c(c2C#N)CCCC3)nnc1-c1ccco1	-9.6	0.4	11.6	55.1*	14.8	0.9
COc1ccc(-c2nc(C#N)c(N3CCCCCC3)o2)cc1OC	-7.7	0.5	8.9	51.9*	33.8	0.7
Cc1sc(-c2ccncc2)nc1OC(=O)c1ccccc1	-5.2	0	3.9	95.9*	99.0*	0
Cc1cc(C)cc(N2CCCC2=O)c1	-4.4	x	5.0	x	x	x
N#CC1=C(N)SC(N)=C(C#N)C1c1ccc(C(F)(F)F)cc1	3.1	0.6	-4.4	38.0	44.2	0.6
CCCCCC(C(=O)O)C(C)CC(=O)NC1CCCCC1 (stereo not given)	-8.1	0.9	6.1	12.9	2.3	1
CCC(=O)OCCCCCCOc1ccc(C(=O)O)cc1	x	1.1	x	-11.5	62.6*	0.4
O=S(=O)(c1cccs1)N1CN(CC2CCCO2)c2nc3ccccc3nc21 (stereo not given)	-12.8	0.7	11.9	28.0	31.9	0.7
CSc1nc(C)c2c(c1C#N)CCCC2	x	1.3	x	-26.8	18.5	0.8
CCCC(=O)NCCCc1nc2ccccc2n1CC	0.2	1.7	3.3	-71.4	-2.2	1
CC(=O)N1CCN(C(=O)CCc2nc3ccccc3c(=O)[nH]2)CC1	-2.3	0.9	4.9	14.1	13.9	0.9
CCCCN(C)S(=O)(=O)c1ccc(C(=O)Nc2nnc(CSC)o2)cc1	-6.2	0.2	5.5	85.0*	4.1	1
Cc1ccc(C2=CSC3=NCCN23)c(C)c1	-4.8	1	5.2	2.4	56.3*	0.4
CC(C)(C)NCc1ccccc1OCc1cccs1	3.4	1	-2.5	1.7	-8.1	1.1
CCOC(=O)Nc1sc(NS(=O)(=O)c2ccccc2)nc1C	-1.8	0.2	3.1	81.4*	-0.3	1
CN(CC(=O)O/N=C(\N)c1ccc([N+](=O)[O-])cc1)S(=O)(=O)c1ccc2ccccc2c1	-0.1	2.3*	-3.5	-132.9	10.1	0.9
Cc1ccc2c(C)nc(NC3=NCN(C(C)C)CN3)nc2c1	-10.8	x	10.9	x	x	x
CN1CCc2c(sc3c2C(=O)NC(c2cn(Cc4ccccc4)c4ccccc24)N3)C1 (stereo not given)	-3.1	0.2	5.4	79.4*	68.9*	0.3
SMILES	sEH activator	CYP2C9 activ	sEH inh	CYP2C9 inh	CYP2C19 inhib	CYP2C19 act
COC(=O)C1CCN(C(=O)COc2ccc(Cl)cc2)CC1	7.3	0.7	-3.3	30.7	85.7*	0.1
CCS(=O)(=O)N1CCN(Cc2ccncc2)CC1	3.3	0.7	-3.3	27.0	23.9	0.8
CC(NC(=O)CSc1nc2ccccc2c(=O)n1CCCO)c1ccccc1 (stereo not given)	-0.5	0.1	-1.4	89.8*	72.1*	0.3
Cc1nc(N2CCN(C(=O)c3ccc(Cl)cc3)CC2)c(C#N)c2c1COC(C)(C)C2	-5.6	0.5	6.6	50.3*	82.8*	0.2
CCOC(=O)c1cnc(-n2cc(C)cn2)nc1Nc1ccccc1OCC	-10.6	1.2	10.8	-19.3	-19.3	1.2
CCCn1c2ccccc2c2nnc(SC(CC)C(=O)Nc3sc4c(c3C#N)CCCC4)nc21 (stereo not given)	-2.4	0.1	1.6	89.1*	70.4*	0.3
CC(=O)Nc1ccc(C(=O)NC(CC(=O)O)c2ccc(Cl)cc2)cc1 (stereo not given)	15.7	1	-16.2	1.8	-7.3	1.1
O=C(Cn1c(C(=O)N2CCc3ccccc3C2)cc2sccc21)c1ccccc1	-0.8	0.4	-0.2	64.1*	68.6*	0.3
COC(=O)c1sc(NC(=O)CSc2nnnn2-c2cccc(OC)c2)nc1C	-0.3	x	0.3	x	x	x
CCOC(=O)CNc1nnc(SCC(=O)OCC)[nH]c1=O	7.8	1	-8.2	1.6	4.6	1
CCN(CC)C(=O)C1CCCN(c2ccc([N+](=O)[O-])cc2/C=N/NC(=O)c2cccc([N+](=O)[O-])c2)C1 (stereo not given)	5.6	0.6	-6.9	44.6	38.3	0.6
CCn1c(C)nc2cc(S(=O)(=O)C(F)(F)F)ccc21	2.3	x	1.2	x	x	x
CC1(C)NC(=O)N(CC(O)CNC23CC4CC(CC(C4)C2)C3)C1=O (stereo not given)	9.1	0.9	-6.5	6.3	7.0	0.9
Cc1nnc(SCC(=O)Nc2ncc(Cc3ccc(F)cc3)s2)n1N	2.1	0.8	-3.1	20.0	5.1	0.9
COc1cccc(Cn2nnc(C(=O)Nc3cc(Cl)ccc3OC)c2N)c1	x	2.1*	x	-105.9	-3.8	1
COC(=O)c1nn(-c2ccccc2)c(=O)cc1Oc1ccccc1	14.9	0.9	-18.0	5.9	11.4	0.9
CCCCNc1nc(-c2ccccc2)nc(-n2ccnc2)n1	8.8	0.1	-13.6	85.2*	85.7*	0.1
CON/C=C(\C=Nc1ccc(F)cc1)c1ncc(C(F)(F)F)cc1Cl	4.7	0.8	-5.1	21.1	-14.6	1.1
Cc1cc2c(=O)n(Cc3ccco3)c(SCC(=O)N3CCCc4ccccc43)nc2s1	4.6	0.1	-4.5	90.5*	32.1	0.7
CCSc1nnc(-c2ccc(S(=O)(=O)NCc3cccs3)cc2)o1	2.3	0.3	-4.0	69.7*	13.0	0.9

Screening results as filed in PubChem BioAssay.
